Compound activity deposited in PubChem by several laboratories.
Rows were chosen to be rich in hits. Some 3% of all compounds tested hit in one or more screens of this group.
BioA inh-1: BioA (M. tuberculosis) enzyme inhibition | purified M. tuberculosis BioA enzyme, plate reader | inhibition, % at 9.99 µM | 360,000 tested, 0.096% active | AID 602481; in the data active means inhibition above about 40%
Vc quorum ag: inducers of Vibrio cholerae quorum light production without autoinducers; V. cholerae BH1578 lux reporter, luminescence, 6 h; activation, % at 18.7 µM; 350,000 tested, 0.16% active; in the data active means activation mostly above about 9.7%, no sharp cut-off
Mtb FBA inh: Mtb fructose-bisphosphate aldolase inhibition. P9WQA3. purified M. tuberculosis FBA, fluorescence read-out. inhibition, % at 1 µM. 360,000 tested, 2.3% active. AID 588726; in the data active means inhibition above about 27%;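 further: 0% = vehicle and 100% = reference inhibitor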
GDH-TPI counter-1: inhibits GDH-TPI coupling enzymes, artifact for Mtb FBA screen; GDH-TPI coupled enzyme counterscreen, NADH absorbance; inhibition, % at 4.8 µM; 360,000 tested, 1.2% active; in the data active means inhibition above about 30%;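 further: 0% = DMSO wells and 100% = wells lacking the enzyme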
Mtb FBA inh conf: confirmation of M. tuberculosis fructose-bisphosphate aldolase inhibitors. inhibition, % at 1 µM. purified M. tuberculosis FBA, fluorescence read-out. 5,600 tested, 78% active. shares compounds with Mtb FBA inh; in the data active means inhibition above about 27%;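 further: 0% = vehicle wells and 100% = reference inhibitor wells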
GDH-TPI counter-2: counter-screen for M. tuberculosis FBA inhibitors: GDH-TPI coupled enzyme inhibition; shares compounds with Mtb FBA inh; GDH-TPI coupled enzyme counterscreen, fluorescence; inhibition, % at 1 µM; 5,600 tested, 81% active; in the data active means inhibition above about 10%
BioA inh-2: inhibitors of Mycobacterium tuberculosis BioA enzyme; shares compounds with BioA inh-1; purified BioA enzyme, plate reader, dose response; max activity, %; 310 tested, under 10 active; AID 651679;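 further: top concentration of the dilution series was 10 µM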
Target sequence (P9WQ81 whole entry, looked up): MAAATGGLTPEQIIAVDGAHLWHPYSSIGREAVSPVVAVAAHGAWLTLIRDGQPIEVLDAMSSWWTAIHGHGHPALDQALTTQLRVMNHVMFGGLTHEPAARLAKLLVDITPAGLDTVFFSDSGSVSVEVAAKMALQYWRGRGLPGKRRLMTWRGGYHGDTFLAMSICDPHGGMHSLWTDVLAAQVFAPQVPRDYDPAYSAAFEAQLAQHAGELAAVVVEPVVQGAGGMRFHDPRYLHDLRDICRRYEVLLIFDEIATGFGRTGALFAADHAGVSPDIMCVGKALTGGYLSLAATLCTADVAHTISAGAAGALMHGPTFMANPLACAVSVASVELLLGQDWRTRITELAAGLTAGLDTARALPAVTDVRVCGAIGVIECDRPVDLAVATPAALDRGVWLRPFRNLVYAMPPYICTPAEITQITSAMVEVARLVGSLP
HepG2 tox 2: kills HepG2 cells; shares compounds with BioA inh-1; 310 tested, under 10 active; HepG2 cytotoxicity, plate reader; max activity, %
NIH3T3 tox 5: NIH3T3 viability loss | shares compounds with BioA inh-1 | 310 tested, under 10 active | activity change, negative = cytotoxicity, % at 26 µM | NIH3T3 cytotoxicity, plate reader
Starred values were filed as active, the others as inactive; i = inactive; / = no result given; + = active, no number. Unless noted, how the calls were made is not given here.

SMILES	BioA inh-1	Vc quorum ag	Mtb FBA inh	GDH-TPI counter-1	Mtb FBA inh conf	GDH-TPI counter-2	others
CCC(=O)Nc1nnc(-c2cccs2)s1	/	i	27*	0	0	-4
CCCN1C[C@H](C)[C@H](OC)CN(C)C(=O)c2cc(NC(=O)Nc3ccccc3F)ccc2OC[C@@H]1C	0	/	/	/	/	/
C[C@@H]1CN([C@@H](C)CO)C(=O)c2cc(NS(=O)(=O)c3cccs3)ccc2O[C@@H](C)CCCCO[C@H]1CN(C)C(=O)Cc1ccccc1	1	/	/	/	/	/
O=C(C[C@@H]1CC[C@@H]2[C@H](COC[C@H](O)CN2C(=O)Nc2cc(Cl)cc(Cl)c2)O1)NCC1CCCCC1	-1	/	/	/	/	/
CCC(=O)N(C)C[C@H]1Oc2cc(C#CC(C)C)ccc2S(=O)(=O)N([C@H](C)CO)C[C@@H]1C	1	/	/	/	/	/
CNc1ccccc1C(=O)OCC(=O)N1CCc2ccccc2C1	-1	i	63*	12	8	7
C[C@@H]1CN([C@H](C)CO)C(=O)c2cc(C#Cc3ccccc3F)cnc2O[C@@H]1CN(C)C(=O)C1CCC1	-3	/	/	/	/	/
CCOC(=O)c1c(C)[n+](-c2ccc(C)cc2)c(CC)c2cc(OC)c(OC)cc12	77*	i	41*	11	82*	57*	BioA inh-2=-9;HepG2 tox 2=13;NIH3T3 tox 5=-3
C#CCOC(=O)CCCN1C(=O)c2cccc3cccc(c23)C1=O	-2	i	32*	22	156*	121*
COc1ccccc1CNC(=O)C[C@H]1C[C@@H]2c3cc(NC(=O)c4cccnc4)ccc3O[C@@H]2[C@H](CO)O1	8	/	/	/	/	/
Cc1c(Br)c(=O)oc2cc(OCC(=O)N3C[C@H]4C[C@@H](C3)c3cccc(=O)n3C4)ccc12	7	0	40*	22	54*	65*
O=C(Nc1ccc(O)c(C(=O)O)c1)Oc1ccccc1	/	1	73*	1	138*	99*
Cc1cc(OCc2nn[nH]n2)c2c3c(c(=O)oc2c1)CCCC3	/	0	84*	10	59*	47*
CCN(CC)c1nc2c(s1)C(=O)NCCC2	/	2	-3	4	/	/
O=C1c2ccccc2NC(c2ccccc2)N1Cc1ccccc1 (stereo unspecified)	0	i	63*	-8	39*	15*
O=C(COc1ccc2ccc(=O)oc2c1)N1CCN(c2ccc(F)cc2)CC1	55*	0	-2	-3	/	/	BioA inh-2=-11;HepG2 tox 2=-12;NIH3T3 tox 5=-8
CCOC(=O)c1[nH]c2ccc(OC)cc2c1NC(=O)c1ccccc1C(=O)O	/	2	30*	1	31*	31*
C[C@@H]1CN([C@@H](C)CO)C(=O)c2cc(NC(=O)CCCN(C)C)ccc2O[C@H]1CN(C)C(=O)NC1CCCCC1	1	/	/	/	/	/
COc1ccc2c(OC)c3ccoc3nc2c1OC	1	0	96*	1	192*	166*
CCCCCCCC[n+]1cccc2c3ccccc3ccc21	/	0	67*	-3	65*	42*
Cc1sc(-c2cccnc2)nc1OC(=O)C1CC1	/	0	28*	7	+	+
COc1ccccc1NC(=O)CC(=O)Nc1ccccc1OC	-1	0	2	7	/	/
O=C(Nc1ccc(F)cc1)N[C@H]1CC[C@@H](CCNS(=O)(=O)c2cccc(Cl)c2)O[C@H]1CO	5	/	/	/	/	/
OCCCNc1ncnc2sc(-c3ccccc3)cc12	/	-1	30*	23	55*	45*
COc1ccc2[nH]c(=O)c(CN(Cc3ccco3)Cc3nnnn3Cc3ccccc3)cc2c1	2	13	10	5	/	/
SMILES	BioA inh-1	Vc quorum ag	Mtb FBA inh	GDH-TPI counter-1	Mtb FBA inh conf	GDH-TPI counter-2	others
Oc1ccccc1-c1cnc2cccnn12	1	-1	-1	15	/	/
Cc1noc(C)c1S(=O)(=O)Nc1ccc2c(c1)C(=O)N([C@H](C)CO)C[C@@H](C)[C@H](CN(C)Cc1ccc3c(c1)OCO3)OCCCC[C@@H](C)O2	0	/	/	/	/	/
CO[C@H]1CN(C)C(=O)c2cc(NC(=O)C3CC3)ccc2OC[C@@H](C)N(Cc2cccnc2)C[C@@H]1C	3	/	/	/	/	/
CN1c2cccc3cccc(c23)N(C)C1(C)C	-2	1	72*	16	1	4
O=[N+]([O-])c1ccc(C[n+]2c(-c3ccccc3)cc(-c3ccccc3)cc2-c2ccccc2)cc1	59*	-1	67*	-11	+	+	BioA inh-2=-4;HepG2 tox 2=-9;NIH3T3 tox 5=0
c1csc(-c2cnc3ccccc3n2)c1	-1	/	63*	0	-1	-2
C[C@@H]1CN([C@H](C)CO)S(=O)(=O)c2ccc(-c3cccc(C#N)c3)cc2O[C@@H]1CN(C)C(=O)c1cccnc1	1	/	/	/	/	/
Nc1cc(C(=O)O)ccc1Nc1ccccc1	75*	0	91*	8	126*	113*	BioA inh-2=-9;HepG2 tox 2=-7;NIH3T3 tox 5=-6
COc1ccc2cc(C(=O)C3CCCN(Cc4ccccn4)C3)ccc2c1 (stereo unspecified)	0	0	41*	6	+	+
CO[C@H]1CN(C)C(=O)c2cc(NC(=O)Nc3ccccc3F)ccc2OC[C@@H](C)N(Cc2ccccc2C(=O)O)C[C@H]1C	0	/	/	/	/	/
COc1ccc(CCn2c(=S)[nH]c3ccc(N4CCOCC4)cc3c2=O)cc1OC	0	i	2	-2	/	/
CCCNC(=O)C[C@H]1CC[C@H]2[C@@H](COc3ccc(NC(=O)Cc4ccccc4)cc3C(=O)N2C)O1	-2	/	/	/	/	/
CCCCN(C)C(=O)c1cc2cc3cc(OC)ccc3nc2o1	/	-1	74*	9	166*	127*
O=C(NC[C@H]1[C@@H](c2ccccc2)[C@@H](CO)N1CC1CCCC1)C1CC1	9	/	/	/	/	/
COc1ccc(OC)c(NC(=O)COC(=O)CCC2CCCC2)c1	1	-2	0	1	/	/
CC(CNC(=O)CCCn1ncn2c(cc3occc32)c1=O)c1ccccc1 (stereo unspecified)	67*	i	4	4	/	/	BioA inh-2=-9;HepG2 tox 2=-13;NIH3T3 tox 5=-5
CCc1c(C(=O)NCCc2ccc(OC)c(OC)c2)[nH]c(C)c1C(C)=O	60*	0	0	10	/	/	BioA inh-2=-9;HepG2 tox 2=10;NIH3T3 tox 5=-6
O=S(=O)(Nc1cccc(-c2cn3cccnc3n2)c1)c1ccc(F)cc1	1	0	38*	27	83*	81*
N#CC1=CN(Cc2ccccc2)C=C(/C=N/Nc2ccccc2)C1	/	0	1	3	/	/
O=C(O)CCN1C(=O)C2CCCCC2C1=O (stereo unspecified)	-1	0	46*	7	+	193*
